Hit rate of the full screen: of about 2,000 compounds, fewer than 10 were called active.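 How the source made its calls: active means growth inhibition of at least 75% in every replicate, which also brings the mean inhibition to 75% or more; inconclusive means mean inhibition 75% or more but some replicate under 75%; inactive means the rest.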 Only a sample is shown.
Assay: growth inhibition of PfHsp90-dependent yeast, primary screen, antimalarial PfHsp90 inhibitor project, S. cerevisiae, BacTiter-Glo luminescence (AID 504594);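 further: 0% = DMSO neutral control wells and 100% = 20 µM radicicol control wells; higher value means stronger growth inhibition because the sign is flipped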
Settings: S. cerevisiae expressing PfHsp90, BacTiter-Glo growth, 48 h; at 9.4 µM; active compounds read high

Growth inhibition, inactive:
O=C1c2ccccc2C(=O)N1/N=C/c1ccc(Oc2ccc([N+](=O)[O-])cn2)cc1 4.52%
CC(C)(C)C(=O)NCCCNc1ccc([N+](=O)[O-])cc1 4.14%
Cn1c(Oc2ccc3c(c2)OCO3)nc2c1c(=O)n(Cc1ccccc1)c(=O)n2C 5.1%
CC1(c2ccccc2)CC(C)(C)N2C(=O)C(=O)c3cccc1c32 (stereo not drawn) -3.23%
COC(=O)c1ccccc1NC(=O)NCc1ccccc1 -7.31%
CCCCOn1c(C)c(C(C)=O)c2c3no[n+]([O-])c3ccc21 -14.4%
Cn1cnc2c1c(=O)n(CC(O)CO)c(=O)n2C (stereo not drawn) -5.12%
CCN(CC)CCN1C(=O)C(=O)/C(=C(/O)c2c(C)[nH]c(C(=O)OC)c2C)C1c1cccnc1 (stereo not drawn) -4.71%
O=C(Oc1cccccc1=O)c1ccccc1 11%
O=C(NCc1ccco1)/C(=C\C=C\c1ccccc1)NC(=O)c1ccccc1Br -0.463%
CCc1cc2c(=O)c(-c3ccc4c(c3)OCCO4)coc2c(CN2CCCCC2C)c1O (stereo not drawn) -11.5%
COc1ccc(-n2cc(CNCc3cccnc3)c(-c3cccc(F)c3)n2)cc1 -18.3%
Cc1ccc(P(=O)(CSC(=N)N)c2ccc(C)cc2)cc1 -1.66%
Cc1ccc(C2=NOC(=O)/C2=C\C=C\c2ccccc2)cc1 14.3%
CC(=O)OCC(OC(C)=O)C(OC(C)=O)C(OC(C)=O)C(=O)Nc1cccc(C)c1 (stereo not drawn) -0.0548%
CC(=O)c1ccc(CCCCCCCCCC(=O)O)s1 -16.6%
CCSc1nc(O)c(C2OC(=O)c3c2ccc(OC)c3OC)c(=O)n1CC (stereo not drawn) 9.9%
CC(=O)Nc1ccc(OS(=O)(=O)c2c(C)cc(C)cc2C)cc1 10.9%
COc1ccc(C(=O)NCC2OCCc3ccccc32)cc1 (stereo not drawn) -3.22%
CCOC(=O)N1c2ccccc2C=CC1OCC (stereo not drawn) -5.21%
CCn1c(SCC(=O)c2ccccc2)nc2ccccc2c1=O -10.3%
COc1cccc(N2CC34C=CC(O3)C(C(=O)O)C4C2=O)c1 (stereo not drawn) -1.36%
Cc1csc(CCc2nc(C)cs2)n1 0.825%
Cn1nc(-c2ccccn2)nc2c(=O)n(C)c(=O)nc1-2 -12.4%
Cc1ccc2nc(N=C(N)N)nc(C)c2c1 -4.91%
Cc1ccc(OCCCCn2ccnc2C)c(C)c1 -3.77%
COc1ccc(-c2[nH]ncc2C=O)cc1OC 7.91%
CC1(C)CC(CC(=O)O)(c2ccc(Cl)cc2)CCO1 (stereo not drawn) 4.78%
COc1ccc(CCNC(=O)CC(c2ccccc2)c2cccc(C)c2O)cc1OC (stereo not drawn) -1.09%
CCC(C)n1ncn(-c2ccc(N3CCN(c4ccc(OCC5COC(Cn6cncn6)(c6ccc(Cl)cc6Cl)O5)cc4)CC3)cc2)c1=O (stereo not drawn) -1.74%
C=C(C)c1nc2cc(OC)c(OC)cc2c(=O)o1 12.6%
CS(=O)c1ccccc1O (stereo not drawn) 14.9%
CC1(C)CC(C(CC(=O)O)c2ccccc2)CCO1 (stereo not drawn) -0.107%
COc1ccc(CCN2C(=O)CSC2c2ccc(OC)c(OC)c2)cc1OC (stereo not drawn) 2.57%
O=Cc1ccccc1Oc1ccccc1 -0.351%
Cc1cccc2c1CC(C)(C)N/C2=C\C(N)=O 1.18%
O=C(CN1CC[n+]2c(-c3cccs3)csc21)c1ccc(Br)cc1 -7.32%
O=C(c1cc2cc(Br)ccc2o1)N1CCCCC1 5.37%
COc1ccc(C(=O)O)cc1F -4.03%
O=C(NCCNc1ccc(Cl)cc1[N+](=O)[O-])c1cccnc1 1.09%
COc1cc(NC(=O)N[C@@H](Cc2ccccc2)C(=O)O)cc(OC)c1 5.35%
CC(C)N(Cc1nccn1C)C(=O)CC1C(=O)NCCN1Cc1ccccc1C(F)(F)F (stereo not drawn) -0.671%
C[C@H](NC(=O)C1(c2ccccc2)CCN(C(=O)[C@H]2CSCN2C(=O)OC(C)(C)C)CC1)C(=O)O -9.59%
NS(=O)(=O)c1ccc(CCNC(=O)C2CCCN2C(=O)OCc2ccccc2)cc1 (stereo not drawn) -1.5%
COc1ccc(OC)c(-c2oc3ccccc3c(=O)c2O)c1 -8.17%
CC(=O)NC(NC(=S)N1CCCCCC1)C(Cl)(Cl)Cl (stereo not drawn) -2.52%
COc1ccccc1C1(CC(=O)N2CCCCC2)CCOC(C(C)C)C1 (stereo not drawn) 14.4%
CCOCCCNCc1cn(-c2ccc(F)cc2F)nc1-c1ccccc1C 5.3%
C=CCNC(=O)c1ccc(-c2cccc([N+](=O)[O-])c2)o1 0.359%
COCc1cc(=O)[nH]c(/N=C(\N)Nc2ccc(Oc3ccccc3)cc2)n1 -12.9%
O=c1cc(-c2ccccc2)oc2cc(OCc3ccccc3)cc(O)c12 2.87%
COc1ccc(C=NCC2COc3ccccc3O2)cc1OC (stereo not drawn) 13.6%
COC(=O)[C@@H](N)CS -1.65%
CCOC(=O)c1ccc(N2C(=O)C(CC(=O)NC)N(CCc3ccc(OC)c(OC)c3)C2=S)cc1 (stereo not drawn) 8.13%
Cc1ccc2[nH]c3c(c2c1)CN(C(=O)CN1CCSCC1)CC3 -8.61%
Nc1nc2c(nc(SCc3ccccc3Br)n2C2OC(CO)C(O)C2O)c(=O)[nH]1 (stereo not drawn) -22.3%
COc1ccc(C(=O)CCN2CCc3cc(OC)c(OC)cc3C2)cc1 4.16%
O=C(c1ccc(Cl)cc1)C1CCCN(Cc2ccc(Oc3ncccn3)cc2)C1 (stereo not drawn) -7.65%
Cc1ccccc1-c1nn(-c2ccc(F)cc2F)cc1CNCCN(C)C -12.6%
COc1ccc(CNC(=O)N[C@H](C(=O)O)C(C)C)cc1OC -0.856%
N#Cc1cc2c([nH]c1=O)CCCC2 8.49%
O=C(O)C[C@@H](O)C(=O)O -8.31%
O=C1CC(c2ccc(F)cc2)Cc2nc(NCC3CCCO3)ncc21 (stereo not drawn) 6.43%
CCOC(=O)N1CCc2[nH]c3ccc(C)cc3c2C1 -0.0125%
COC(=O)c1[nH]c(=O)c2ccccc2c1O -11.7%
CC(C)N(C(=O)Cc1ccccc1[N+](=O)[O-])C(C)C 4.35%
O=C(O)c1ccc(OCCn2ccnc2)cc1 -4.4%
O=C(O)CCCCCN=C1CCc2ccccc2N1 0.535%
CC(C)(C)OC(=O)COc1cc(OCC(=O)OC(C)(C)C)c2c(=O)cc(-c3ccccc3)oc2c1 -8.59%
Cc1cc(Cl)cc2c1NC(=O)[C@]21[C@@H]2C(=O)N(Cc3ccccc3)C(=O)[C@@H]2[C@@H]2CCCN21 6.75%
CC(C)CCc1noc(CN2CCC(CCN3CCCC3=O)CC2)n1 4.25%
CCOC(=O)C1(Cc2cccc(Cl)c2)CCCN(C2CCN(C(C)=O)CC2)C1 (stereo not drawn) -10.8%
CC12CCC(C(=O)NCc3ccccn3)(OC1=O)C2(C)C (stereo not drawn) -9.47%
COc1cccc(C2CC(=O)C3=C(C2)Nc2ccccc2N(C(=O)CCC(=O)O)C3c2ccc(F)cc2)c1 (stereo not drawn) 3.39%
O=C(Cc1ccccc1[N+](=O)[O-])NCc1ccncc1 15%
Cc1ccc(C2CC(c3cccs3)=NN2C(=O)c2ccco2)o1 (stereo not drawn) 6.03%
CCOC(=O)n1c(=O)oc2ccccc21 -13.3%
O=C(O)c1ccccc1OCCOc1ccccc1 3.6%
CCNC(=S)N1CCN(CCN2C(=O)c3cccc4cccc(c34)C2=O)CC1 2.01%
Cc1ccsc1C1NC(=O)c2ccccc2N1 (stereo not drawn) -12.4%
Cc1nc2ccccc2n1CC(=O)NC1CCCC1 -8.15%
O=C1C(=O)N2C(=C1C(=O)N1CCCCCC1)c1ccccc1CC21CCCC1 -4.5%
CCN1CCN(C(=S)c2ccc(OC)cc2)CC1 -1.26%
O=C(O)c1ccccc1C(=O)OCCCCOC(=O)c1ccccc1C(=O)O -3.9%
Cc1ccc(C(=O)Nc2ccc(O)cc2C(=O)O)cc1C 4.07%
CC(C)c1ccc2[nH]c3c(c2c1)CCCC3=O 0.593%
CC1(C)NC(C(=O)O)Cc2c1[nH]c1ccccc21 (stereo not drawn) 7.2%
CC(=O)O[C@H]1C(=O)[C@@]2(C)[C@H]([C@H](OC(=O)c3ccccc3)[C@]3(O)C[C@H](OC(=O)[C@H](O)C(NC(=O)c4ccccc4)c4ccccc4)C(C)=C1C3(C)C)[C@]1(OC(C)=O)CO[C@@H]1C[C@@H]2O (stereo partly drawn) 4.3%
COc1ccc(/C=C2\CC/C(=C\c3ccc(OC)c(OC)c3)C2=O)cc1OC -15.8%
CCc1ccc(CN(C)Cc2nc(Cc3ccccc3)no2)nc1 -0.638%
COc1ccc(C(=O)[C@H]2[C@H]3C(=O)N(c4ccccc4)C(=O)[C@H]3C3C=CC=NN32)cc1 (stereo partly drawn) 15.9%
OCCC1CN(Cc2ccccc2-c2ccco2)CCN1C1CCCC1 (stereo not drawn) -5.78%
Cc1ccc2c(c1)c(C)cc(=O)n2CCC(=O)O -4.29%
COc1ccc(-c2cc(=O)oc3cc(OC(C)C(=O)O)ccc23)cc1 (stereo not drawn) -0.213%
Cc1[nH]c2ccccc2c1C(=O)C(=O)NCc1ccco1 5.84%
Cc1ccc2ncnc(NCCCCCC(=O)O)c2c1 4.2%
CC1CCN(C(=O)Oc2ccccc2)CC1 5.73%
O=C1OC(=O)C2C1[C@@H]1CC[C@H]2O1 (stereo partly drawn) -14%
CC(C)NS(=O)(=O)c1ccc(OCC(=O)Nc2cccc(F)c2)cc1 4.62%
CC(=O)N1CCN(c2ccc(NC(=O)/C=C/c3ccccc3)cc2)CC1 10.6%
O=C1Nc2ccc3sc4ccccc4c3c2C1=O -1.28%
C=CCc1cccc2cc(C(=O)Nc3ccc(CC(=O)O)cc3)c(=O)oc12 -7.68%
Cc1ccccc1OCC(O)CN1CCN(C)CC1 (stereo not drawn) 2.9%
O=C(NCCc1cccc(F)c1)[C@@H]1CSC2c3ccccc3C(=O)N21 (stereo partly drawn) 3.04%
N/C(=N\OC(=O)CCCOc1ccc(Cl)cc1Cl)c1ccncc1 -2.92%
CC1(C)CC(=O)c2cnc(NC(=O)C3CCCC3)nc2C1 0.802%
Cc1ccc2nc3c(cc(C(=O)NCC4CCCO4)c(=N)n3CCCOC(C)C)c(=O)n2c1 (stereo not drawn) 4.47%
Oc1ccc(COCc2ccccc2)c2cccnc12 -6.18%
COc1ccc(CCn2c(C)cc3c(c2=O)C(c2ccncc2)C(C#N)=C(N)O3)cc1OC (stereo not drawn) -3.67%
Cc1ccc2c(CN3CCN(Cc4ccc5c(c4)OCO5)CC3)cc(=O)oc2c1C 0.516%
O=C(CN1CCN(Cc2ccccc2)CC1)N1CCCc2c1c(=O)oc1ccc(O)cc21 -7.45%
C[N+]1(C2CCC3CCCC2C3O)CCCCC1 (stereo not drawn) -8.1%
COc1ccc(C(=O)Nc2ncc3c(n2)CC(C)CC3=O)cc1 (stereo not drawn) -12.5%
COc1ccccc1C(=O)N=C1NC(=O)CC2C(=O)NCCN12 (stereo not drawn) 2.95%

Growth inhibition, active:
O=[N+]([O-])c1ccc(O)c2ncccc12 93.7%
Oc1c(Cl)cc(Cl)c(Cl)c1Cc1c(O)c(Cl)cc(Cl)c1Cl 104%
CC(=O)N1CCN(c2ccc(OC[C@H]3CO[C@](Cn4ccnc4)(c4ccc(Cl)cc4Cl)O3)cc2)CC1 94.4%
Cn1nc(-c2ccc(Cl)cc2)nc2c(=O)n(C)c(=O)nc1-2 104%

From PubChem BioAssay AID504594 (Broad Institute, 2011)
